About 83,000 compounds went through this panel and 20% of them were active in at least one assay; those are over-represented in the sample as a whole.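 How to read the values: 0–100, growth inhibition (40 = 60% inhibited); 0, no net growth; -100 to 0, cell death (-40 = 40% of starting cells died; -100 = all dead).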 Values without a mark were called inactive. The source made the active and inactive calls. The calls were made as follows: active = growth percent below 10; inactive = the rest.

From PubChem BioAssay (NCI) come the findings set out here.

Test systems include NCI-H226 lung; NCI-H322M lung; HOP-62 NSCLC; NCI-H460 lung; HOP-92 NSCLC; NCI-H522 lung; A549/ATCC NSCLC; 786-0 renal; COLO 205 colon; DU-145 prostate.
What all share (assay): NCI-60 one-dose screen, 48 h (100 = growth as untreated, 0 = no growth, -100 = all killed)
Holding throughout (settings): 10 µM unless noted

For the compound `COc1ccc2[nH]cc(-c3cc(N)n4nc(-c5c[nH]c6ccc(OC)cc56)cc4n3)c2c1`, the growth in the assay on NCI-H226 lung is 36.8%; with NCI-H322M lung, 25.4%; in the assay with HOP-62 NSCLC, 76.2%; with NCI-H460 lung, -84.6% (active); with HOP-92 NSCLC, 79.1%; in the assay with NCI-H522 lung, 53.9%. Also, the growth with A549/ATCC NSCLC is -5.78% (active); in the assay with 786-0 renal, -86.4% (active); in the assay with COLO 205 colon it was -54.3% (active); in the assay with DU-145 prostate it was -10.5% (active).

As for `COc1ccc(C(=O)/C=C/c2ccc(Oc3nc(NCCO)nc(N4CCOCC4)n3)c(OC)c2)cc1`, the growth in the assay with NCI-H226 lung is 92.9%; in the assay with NCI-H322M lung, 96.6%; in the assay on HOP-62 NSCLC, 106%; with NCI-H460 lung it was 79.8%; in the assay on HOP-92 NSCLC, 104%; in the assay with NCI-H522 lung it was 66.4%. The growth is 103% with A549/ATCC NSCLC, 100% in the assay on 786-0 renal, 114% in the assay with COLO 205 colon and 95% in the assay on DU-145 prostate.

As for `CCOc1ccc2nc(NC(=O)c3ccc(C(F)(F)F)cc3)sc2c1`, the growth with NCI-H226 lung was 107%; in the assay on NCI-H322M lung, 107%; in the assay with HOP-62 NSCLC, 118%; with NCI-H460 lung, 101%; with HOP-92 NSCLC, 139%; in the assay on NCI-H522 lung, 94.4%. For the same compound, the growth was 101% in the assay on A549/ATCC NSCLC, 99.6% in the assay with 786-0 renal, 117% in the assay with COLO 205 colon and 105% in the assay on DU-145 prostate.

Regarding `NC(=O)c1c(NC(=O)c2ccc(C3CCCCC3)cc2)sc2c1CCC(=O)C2`, the growth with NCI-H226 lung was 19.6%; with NCI-H322M lung it was 97.8%; in the assay on HOP-62 NSCLC, 56.4%; in the assay with NCI-H460 lung it was 15.8%; in the assay on HOP-92 NSCLC, -15.4% (active); in the assay with NCI-H522 lung, -2.16% (active). Also, the growth in the assay with A549/ATCC NSCLC was 10.8%; in the assay with 786-0 renal, 26.3%; in the assay with COLO 205 colon, -36.1% (active); in the assay on DU-145 prostate, 49.2%.

As for `CCOc1ccc([C@H]2C(C(=O)c3ccc(Cl)cc3)C3(N[C@@H]2c2ccccc2)C(=O)Nc2ccc(Br)cc23)cc1` (stereo not given in full), the growth in the assay with NCI-H226 lung was 47.3%; in the assay on NCI-H322M lung, 45.6%; in the assay on HOP-62 NSCLC, 54.5%; in the assay with NCI-H460 lung, 2.83% (active); in the assay on HOP-92 NSCLC, 16%; in the assay on NCI-H522 lung it was 51.5%. For the same compound, the growth in the assay with A549/ATCC NSCLC is 26%; with 786-0 renal, 23%; with COLO 205 colon, 19.3%; in the assay on DU-145 prostate, 47.6%.

For the compound `CNC(=O)c1cc(-c2ccc(NC(=O)Nc3ccc(N4CCOCC4)c(C(F)(F)F)c3)cc2)nc2cccnc12`, the growth is 54.8% in the assay on NCI-H226 lung; 71.7% in the assay on NCI-H322M lung; 80.6% in the assay with HOP-62 NSCLC; 23.9% in the assay with NCI-H460 lung; 57.2% in the assay on HOP-92 NSCLC; 65.5% with NCI-H522 lung. For the same compound, the growth is 51.6% in the assay with A549/ATCC NSCLC, 25.9% in the assay with 786-0 renal, 84.7% with COLO 205 colon and 69.6% in the assay with DU-145 prostate.

Regarding `C#Cc1nc(C2=C(C)C(O)CC2)cs1` (stereo not given), the growth is 110% in the assay with NCI-H226 lung; 111% in the assay with NCI-H322M lung; 103% in the assay with HOP-62 NSCLC; 113% in the assay on NCI-H460 lung; 115% in the assay with HOP-92 NSCLC; 97.2% with NCI-H522 lung. Also, the growth with A549/ATCC NSCLC is 100%; with 786-0 renal, -87.8% (active); in the assay with COLO 205 colon, 118%; with DU-145 prostate, 110%.

In the case of `O=C(CSc1nc2sc3c(c2c(=O)n1-c1ccc(Cl)cc1)CCCC3)NNC(=O)Nc1cccc(C(F)(F)F)c1`, the growth was 32.6% with NCI-H226 lung; 49.4% in the assay on NCI-H322M lung; 37.9% in the assay with HOP-62 NSCLC; 5.83% (active) with NCI-H460 lung; -14.1% (active) in the assay with HOP-92 NSCLC; 23.1% in the assay with NCI-H522 lung. Further, the growth is 24% in the assay with A549/ATCC NSCLC, 30.3% with 786-0 renal, 27% with COLO 205 colon and 18.2% in the assay with DU-145 prostate.

For the compound `CN(C)CCCNc1c2ccccc2nc2c1oc1ccc(Cl)cc12`, the growth in the assay on NCI-H226 lung is 28.5%; in the assay on NCI-H322M lung, 24.4%; in the assay on HOP-62 NSCLC, 55.7%; in the assay on NCI-H460 lung, 12.6%; with HOP-92 NSCLC, 34.8%; in the assay on NCI-H522 lung, 38%. Besides, the growth is 27.5% in the assay on A549/ATCC NSCLC, 18.6% with 786-0 renal, 14.5% in the assay on COLO 205 colon and 20.8% in the assay with DU-145 prostate.

For `COc1cc(-c2ccc3ncnc(NC(C)c4ccccc4)c3c2)cnc1OC` (stereo not given), the growth with NCI-H226 lung is 52.8%; in the assay with NCI-H322M lung, 15.4%; in the assay with HOP-62 NSCLC, 44.4%; in the assay with NCI-H460 lung, 64.5%; in the assay with HOP-92 NSCLC, 20.1%; with NCI-H522 lung, 40.9%. Moreover, the growth in the assay with A549/ATCC NSCLC was 41.9%; in the assay with 786-0 renal, 44.2%; with COLO 205 colon, 72.9%; in the assay on DU-145 prostate it was 37.2%.

Regarding `Clc1ccc2oc3c(NCCCn4ccnc4)c4ccccc4nc3c2c1`, the growth in the assay with NCI-H226 lung was 40%; in the assay on NCI-H322M lung it was 41.5%; with HOP-62 NSCLC, 66.2%; in the assay with NCI-H460 lung it was -25.9% (active); with HOP-92 NSCLC, 47.2%; with NCI-H522 lung, 48.3%. Further, the growth in the assay on A549/ATCC NSCLC is 32.7%; with 786-0 renal, 6.65% (active); in the assay with COLO 205 colon, 55.2%; with DU-145 prostate, 21.9%.

As for `CS(=O)(=O)c1ccc(-c2nc3ccccn3c2/C=N/Nc2nc(-c3ccc(Br)cc3)cs2)cc1`, the growth is 108% in the assay on NCI-H226 lung; 111% in the assay on NCI-H322M lung; 121% with HOP-62 NSCLC; 104% in the assay with NCI-H460 lung; 116% in the assay with HOP-92 NSCLC; 99.8% with NCI-H522 lung. Also, the growth is 109% in the assay on A549/ATCC NSCLC, 84.8% with 786-0 renal, 116% in the assay with COLO 205 colon and 109% with DU-145 prostate.

For `Cc1c(NC(=O)CSc2nc3sc4c(c3c(=O)n2-c2ccc(Cl)cc2)CCCC4)c(=O)n(-c2ccccc2)n1C`, the growth was 108% in the assay with NCI-H226 lung; 94.9% in the assay with NCI-H322M lung; 99.3% with HOP-62 NSCLC; 96.8% in the assay on NCI-H460 lung; 96.3% in the assay on HOP-92 NSCLC; 96.8% in the assay on NCI-H522 lung. Further, the growth was 81.2% in the assay on A549/ATCC NSCLC, 102% with 786-0 renal, 106% in the assay on COLO 205 colon and 89.4% in the assay on DU-145 prostate.
